The record followed here is PubChem BioAssay.

Broadly, the viability is a read-out of living cells in per cent, often relative to untreated cells. As a reminder, the AC50 is the midpoint of the concentration-response curve, whichever way the signal moves. Usually IC50 stands for the concentration at which inhibition is half-maximal.

A short description of assay [1]: ovarian cancer cell viability with rucaparib, profiling panel, oncology-focused library, rucaparib conditional (AID 1508598). Particulars: patient-derived ovarian cancer cells, CellTiter-Glo viability, 144 h, stronger effect = lower value. A general note: In ATP-based viability assays light output follows the ATP content of the culture.
Assay [2] in a line: growth inhibition of DIPG glioma cells, dose response, cell-based, SU-DIPG-XVII, MIPE5.0, CellTiter-Glo, qHTS (AID 1347060; cut-off not given, nearly all actives have AC50 up to about 26 µM;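 as to AC50: cells exposed to compound for 48 hours before viability readout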). The conditions noted are these: SU-DIPG-XVII viability, CellTiter-Glo ATP luminescence.
Assay [3] in a line: growth inhibition of DIPG glioma cells, dose response, cell-based, SU-DIPG-XIII, MIPE4.0, CellTiter-Glo, qHTS (AID 1347061; cut-off not given, nearly all actives have AC50 up to about 37 µM;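 also: cells exposed to compound for 48 hours before readout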). The conditions noted are these: SU-DIPG-XIII viability, CellTiter-Glo ATP luminescence.
Assay [4] in a line: growth inhibition of DIPG glioma cells, dose response, cell-based, JHH-DIPG-1, MIPE4.0, CellTiter-Glo, qHTS (AID 1347062; cut-off not given, nearly all actives have AC50 up to about 27 µM;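 as to AC50: cells exposed to compound for two days before readout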). The conditions noted are these: JHH-DIPG-1 viability, CellTiter-Glo ATP luminescence.
Assay [5] can be described thus: growth inhibition of DIPG glioma cells, dose response, cell-based, SU-DIPG-IV, MIPE4.0, CellTiter-Glo, qHTS (AID 1347063; cut-off not given, nearly all actives have AC50 up to about 30 µM;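 also: compound exposure lasted 48 hours before the viability readout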). The conditions noted are these: SU-DIPG-IV viability, CellTiter-Glo ATP luminescence.
Assay [6] can be described thus: growth inhibition of DIPG glioma cells, dose response, cell-based, SU-DIPG-XIII, MIPE5.0, CellTiter-Glo, qHTS (AID 1347064; cut-off not given, nearly all actives have AC50 up to about 23 µM;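 as to AC50: cells exposed to compound for 48 hours before the viability read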). Particulars: SU-DIPG-XIII viability, CellTiter-Glo ATP luminescence.
A short description of assay [7]: viability loss in pontine glioma line – cell-based, SU-DIPG-XXV, MIPE5.0, CellTiter-Glo, qHTS, dose response (AID 1347065; cut-off not given, nearly all actives have AC50 up to about 26 µM;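 also: cells exposed to compound for 48 hours before ATP readout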). The conditions noted are these: CellTiter-Glo ATP luminescence.
Assay [8] is described as follows: JHH-DIPG-1 glioma cell viability, MIPE5.0 library, CellTiter-Glo luminescence, qHTS (AID 1347067; cut-off not given, nearly all actives have AC50 up to about 26 µM;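 also: cells exposed to compound for 48 hours before readout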). Particulars: JHH-DIPG-1 glioma viability, CellTiter-Glo ATP luminescence.
A short description of assay [9]: SU-DIPG-XXV glioma cell viability, MIPE5.0 library, qHTS (AID 1347068; cut-off not given, nearly all actives have IC50 up to about 30 µM;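 as to IC50: cells exposed to compound for 48 hours before viability readout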).
A short description of assay [10]: SU-DIPG-VI glioma cell viability, MIPE4.0 library, CellTiter-Glo luminescence, qHTS (AID 1347066; cut-off not given, nearly all actives have AC50 up to about 30 µM;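 also: cells exposed to compound for 48 hours before readout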). The conditions noted are these: CellTiter-Glo ATP luminescence.
Assay [11] is described as follows: sensitizers of A549 cells to miR-34 induction, primary screen, imaging, A549 dox-inducible miR-34, nuclei and caspase counts (AID 1347080;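 active = compounds whose cell count with miR-34 switched on is under 0.7 times the count with it off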). Particulars: A549 miR-34 inducible, Hoechst nuclei count, 48 h.
The nature of assay [12]: modifiers of HSF1 nuclear foci, imaging, Selleck Cancer Library (AID 1347162; in the data active = plate-normalised HSF1 focus index below about 0.46). The conditions noted are these: human cells, at 10 µM; SSMD: measured here: HSF1 foci SSMD mean; cell count: measured here: cell number; plate-normalised HSF1 focus index: stronger effect = lower value.
The nature of assay [13]: survival rescue of mitochondrial mutant cells in low glucose, primary screen, MELAS cybrids, Rieske KO mouse fibroblasts, CellTiter-Glo (AID 1508586;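 active = mean z-score across replicates of 1.96 or higher in either the MELAS or the Rieske mutant cell line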;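 also: z relative to plate mean and SD of compound and empty wells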).
Where [14] appears, read: at 0.0195 µM, OCI-C5x cells, without rucaparib.
Where [15] appears, read: at 0.0195 µM, OCI-P5x cells, with rucaparib 20 µM, 100% = cells with rucaparib alone.
[16] abbreviates: at 0.0195 µM, OCI-P5x cells, without rucaparib.
[17] abbreviates: at 0.0781 µM, OCI-C5x cells, with rucaparib 10 µM, 100% = cells with rucaparib alone.
[18] abbreviates: at 0.0781 µM, OCI-C5x cells, without rucaparib.
Setting [19] is: at 0.0781 µM, OCI-P5x cells, with rucaparib 20 µM, 100% = cells with rucaparib alone.
The mark [20] stands for this setting: at 0.0781 µM, OCI-P5x cells, without rucaparib.
Where [21] appears, read: at 0.313 µM, OCI-C5x cells, with rucaparib 10 µM, 100% = cells with rucaparib alone.
Setting [22] is: at 0.313 µM, OCI-C5x cells, without rucaparib.
[23] abbreviates: at 0.313 µM, OCI-P5x cells, with rucaparib 20 µM, 100% = cells with rucaparib alone.
The mark [24] stands for this setting: at 0.313 µM, OCI-P5x cells, without rucaparib.
Setting [25] is: at 1.25 µM, OCI-C5x cells, with rucaparib 10 µM, 100% = cells with rucaparib alone.
The mark [26] stands for this setting: at 1.25 µM, OCI-C5x cells, without rucaparib.
Where [27] appears, read: at 1.25 µM, OCI-P5x cells, with rucaparib 20 µM, 100% = cells with rucaparib alone.
[28] abbreviates: at 1.25 µM, OCI-P5x cells, without rucaparib.
[29] abbreviates: at 5 µM, OCI-C5x cells, with rucaparib 10 µM, 100% = cells with rucaparib alone.
Where [30] appears, read: at 5 µM, OCI-C5x cells, without rucaparib.
The mark [31] stands for this setting: at 5 µM, OCI-P5x cells, with rucaparib 20 µM, 100% = cells with rucaparib alone.
[32] abbreviates: at 5 µM, OCI-P5x cells, without rucaparib.

Records with an inconclusive call do not appear. The source made the active and inactive calls.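 The calls were made as follows, unless noted: active = normalized viability below 100% at a tested concentration; inactive = the rest.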

As for `Nc1ccc(C(=O)Nc2cccc(-c3nc(N4CCOCC4)c4oc5ncccc5c4n3)c2)cn1`, the viability in assay [1] (setting [14]) was 112% (inactive); in assay [1] (setting [15]) it was 56.8% (active); in assay [1] (setting [16]), 74.2% (active); in assay [1] (setting [17]), 122% (inactive); in assay [1] (setting [18]) it was 117% (inactive); in assay [1] (setting [19]), 114% (inactive). The viability in [1] (setting [20]) was 117% (inactive); in assay [1] (setting [21]), 147% (inactive); in assay [1] (setting [22]), 131% (inactive); in assay [1] (setting [23]), 109% (inactive); in assay [1] (setting [24]), 119% (inactive); in [1] (setting [25]) it was 150% (inactive). In addition, the viability in assay [1] (setting [26]) is 151% (inactive); in assay [1] (setting [27]) it was 111% (inactive); in [1] (setting [28]), 107% (inactive); in assay [1] (setting [29]), 178% (inactive); in assay [1] (setting [30]), 138% (inactive); in assay [1] (setting [31]) it was 80% (active). Further, the viability in [1] (setting [32]) was 78.9% (active).

Regarding `Cc1ccc(-c2ncn(-c3ccc(Nc4nccc(-c5cccc(N6CCOCC6)c5)n4)cc3)n2)cn1`, the AC50 in assay [2] is 2350 nM (active); in [3] it was 83.3 nM (active); in assay [4], 93.5 nM (active); in [5], 118 nM (active); in assay [6], 2630 nM (active); in [7], 2950 nM (active). Also, in assay [8], the AC50 was 2630 nM (active). In assay [9], the IC50 is 16600 nM (active).

Turning to `COc1ccnc2[nH]cc(C(=O)C(=O)N3CCN(C(=O)c4ccccc4)C[C@H]3C)c12`, the outcome in assay [2], in assay [3], in assay [4], in assay [5], in assay [6] and in assay [7] was inactive. Further, the call in assay [8] and in [9] was inactive.

As to `O=[N+]([O-])c1cn2c(n1)OC[C@@H](OCc1ccc(OC(F)(F)F)cc1)C2`, the AC50 in assay [2] was 26300 nM (active). Besides, the result in [3], in [4], in assay [5], in assay [6], in assay [7] and in assay [8] was inactive. Further, the outcome in [9] was inactive.

On to `Cc1cc(Nc2ncc3c(n2)N(C)C(=O)N(c2cc(NC(=O)c4cccc(C(F)(F)F)c4)ccc2C)C3)n(C)n1`, for which the AC50 in assay [2] is 118 nM (active); in assay [3] it was 1480 nM (active); in [4] it was 418 nM (active); in assay [5] it was 209 nM (active); in assay [6], 105 nM (active); in [7], 59 nM (active). The AC50 in [8] is 263 nM (active). Also, the IC50 in [9] is 209 nM (active).

For `CN(C)C(N)=NC(=N)N`, the compound was classed as inactive in [2], in [3], in [4], in assay [5], in assay [6] and in [7]. Moreover, the compound was called inactive in assay [10] and in assay [9].

For the compound `CCOc1ccn(-c2ccc(F)cc2)c(=O)c1C(=O)Nc1ccc(Oc2ccnc(N)c2Cl)c(F)c1`, the outcome in assay [2], in assay [3], in assay [4], in assay [6], in [10] and in assay [9] was inactive. Further, the AC50 is 18700 nM (active) in [5] and 11800 nM (active) in assay [7]. The fold change in [11] (stronger effect = lower value, cell number ratio, induced over uninduced) is 1.21 (inactive); in assay [11] (measured here: relative caspase fold change +Dox/-Dox) it was 0.507. The cell count in assay [11] (measured here: total cells with miR-34 induction, stronger effect = lower value) was 5080; in [11] (measured here: total cells without miR-34 induction), 4210; in [12], 7130. The SSMD in assay [12] was 2.9. For the same compound, the plate-normalised HSF1 focus index in assay [12] is 1.11 (inactive). Also, the z-score is -0.348 (inactive) in [13] (MELAS cybrid survival, CellTiter-Glo 48 h, stronger effect = higher value) and -0.0407 in assay [13] (Rieske KO mouse fibroblast survival, CellTiter-Glo 72 h). The viability in [1] (at 0.000305 µM, OCI-C5x cells, with rucaparib 10 µM, 100% = cells with rucaparib alone) is 118% (inactive); in [1] (at 0.000305 µM, OCI-C5x cells, without rucaparib), 124% (inactive); in assay [1] (at 0.000305 µM, OCI-P5x cells, with rucaparib 20 µM, 100% = cells with rucaparib alone) it was 109% (inactive); in [1] (at 0.000305 µM, OCI-P5x cells, without rucaparib), 129% (inactive); in [1] (at 0.00122 µM, OCI-C5x cells, with rucaparib 10 µM, 100% = cells with rucaparib alone) it was 125% (inactive); in [1] (at 0.00122 µM, OCI-C5x cells, without rucaparib), 134% (inactive). Also, the viability in assay [1] (at 0.00122 µM, OCI-P5x cells, with rucaparib 20 µM, 100% = cells with rucaparib alone) is 99.9% (active); in assay [1] (at 0.00122 µM, OCI-P5x cells, without rucaparib), 120% (inactive); in assay [1] (at 0.00488 µM, OCI-C5x cells, with rucaparib 10 µM, 100% = cells with rucaparib alone), 113% (inactive); in assay [1] (at 0.00488 µM, OCI-C5x cells, without rucaparib), 120% (inactive); in assay [1] (at 0.00488 µM, OCI-P5x cells, with rucaparib 20 µM, 100% = cells with rucaparib alone) it was 103% (inactive); in [1] (at 0.00488 µM, OCI-P5x cells, without rucaparib), 117% (inactive). The viability was 116% (inactive) in assay [1] (at 0.0195 µM, OCI-C5x cells, with rucaparib 10 µM, 100% = cells with rucaparib alone); 118% (inactive) in [1] (setting [14]); 101% (inactive) in assay [1] (setting [15]); 114% (inactive) in [1] (setting [16]); 110% (inactive) in assay [1] (setting [17]); 138% (inactive) in assay [1] (setting [18]). For the same compound, the viability is 107% (inactive) in assay [1] (setting [19]); 116% (inactive) in assay [1] (setting [20]); 129% (inactive) in assay [1] (setting [21]); 128% (inactive) in [1] (setting [22]); 91.8% (active) in assay [1] (setting [23]); 106% (inactive) in assay [1] (setting [24]). Moreover, the viability is 135% (inactive) in assay [1] (setting [25]); 120% (inactive) in [1] (setting [26]); 88.6% (active) in [1] (setting [27]); 97.3% (active) in [1] (setting [28]); 133% (inactive) in [1] (setting [29]); 135% (inactive) in [1] (setting [30]). The viability is 65.2% (active) in assay [1] (setting [31]) and 96.2% (active) in assay [1] (setting [32]).
